# ClpP mod – qHTS Assay for Activators of ClpP; purified B. subtilis ClpP, FRET peptide cleavage, 20 min; Potency, µM (top dose mostly 57.5 µM), for inactives: at the highest dose activity change, negative = active; actives 1.9% (n = 340,000); active = well fitted falling curve with a large enough effect; inconclusive = small, poorly fitted or top-dose-only effect; inactive = no such curve, though single readings can be large or run the other way; also: the source files actives as falling curves though it sought activators and does not explain the sign; nearly all actives have a fitted effect of over 65% in size
#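 FRET quenching reversal measured ClpP activation: 10 microg/mL B. subtilis ClpP at pH 8 with the FRET-FV decapeptide, read at 430 nm after 320 nm excitation. The 20-min minus 0-min signal was scaled between DMSO/no-enzyme wells and ADEP (5.8 microM final).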
# TDP1 inh – qHTS Assay for Inhibitors of Tyrosyl-DNA Phosphodiesterase (TDP1) | recombinant TDP1, AlphaScreen DNA substrate cleavage | Potency, µM (doses to about 130 µM), inactives show top-dose activity change, negative = inhibition, actives largely listed as inhibitors | actives 0.28% (n = 350,000); also: % is scaled to controls: 0 for no effect and ±100 for the full control effect; nearly all actives have a fitted effect of over 40% in size
#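 Steps: enzyme plus compound, 15 min RT; add biotin/phosphotyrosine-FITC oligonucleotide (15 nM final), react 5 min; add donor/acceptor beads (10 ug/ml final), 10 min; read AlphaScreen. Tdp1 at 1 nM final.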
# DT40 TDP1 CPT – qHTS for Inhibitors of human tyrosyl-DNA phosphodiesterase 1 (TDP1): qHTS in cells in presence of CPT. chicken DT40 Tdp1-/-;hTDP1 cells + 20 nM CPT, ATP luminescence, 48 h. Potency, µM (top dose mostly 46.2 µM), inactives show at the top dose activity change, negative = growth inhibition, usual class: inhibitors. actives 12% (n = 420,000). AID 686979, 2013; also: % is scaled to controls: 0 for no effect and ±100 for the full control effect; nearly all actives have a fitted effect of over 55% in size
#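 Chicken DT40 Tdp1-/- cells stably complemented with human TDP1 were seeded at 400 cells/well in medium containing 20 nM camptothecin, exposed to pin-transferred compounds, and grown at 37 °C for at least 48 hr. Viability was read as ATP luminescence.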
# TDP1 cell noCPT – qHTS for Inhibitors of human tyrosyl-DNA phosphodiesterase 1 (TDP1): qHTS in cells in absence of CPT; Potency, µM (doses to about 46.2 µM), without a hit: at the top dose activity change, negative = growth inhibition, hits mostly inhibitors; AID 686978, 2013; DT40 Tdp1-/- hTDP1 cells, no CPT, ATP luminescence, 48 h; actives 15% (n = 420,000); also: % is scaled to controls: 0 for no effect and ±100 for the full control effect; nearly all actives have a fitted effect of over 55% in size
#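 Compound effects on proliferation are scored in DT40 Tdp1-/-;hTDP1 cells in the absence of CPT. ATP levels (CellTiter-Glo luminescence) are recorded after a ≥48 hr, 37 °C incubation.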
# The depositor's hits bear a star; u = inconclusive; x = not tested or not shown; [ ] = remark or other dose. Most compounds without a hit are left out; they make up all but 17% or so of the library. Unless noted, calls follow the shape of the dose curve; as a rule, active = well fitted curve in the direction sought with a large enough effect; inconclusive = small, poorly fitted or top-dose-only effect, or another doubt; inactive = no such curve, though single readings can be large; an effect the other way counts as inactive or inconclusive. Potency is read from the fitted curve at half-maximal effect.
SMILES,ClpP mod,TDP1 inh,DT40 TDP1 CPT,TDP1 cell noCPT
CC(=O)N(c1ccc2oc(=O)sc2c1)S(=O)(=O)c1ccccc1,-0.9%,10.0%,u,10.3µM*
Cn1nc(-c2ccccc2F)c2cc(C(=O)N3CCN(C(=O)c4ccco4)CC3)sc21,-11.0%,x,29.1µM*,u
COc1ccc(C(=O)NCCc2sc(-c3ccc(Cl)cc3)nc2C)c(OC)c1,3.9%,5.3%,16.4µM*,u
CC(C)=CCc1c2c(c(O)c3c(=O)c4c(oc13)-c1cc(O)c(O)cc1OC4C=C(C)C)C=CC(C)(C)O2 (stereo unspecified),-2.0%,x,u,u
Cc1ccc2c(=O)cc(C(=O)Nc3nc4ccc(Cl)cc4s3)oc2c1,3.0%,1.2%,-12.5%,-6.1%
CCCCNCCOCCOc1ccc(F)cc1,3.16µM*,-10.0%,-27.3%,u
COC(=O)[C@@]1(Cc2ccc(OC)cc2)[C@H]2c3cc(C(=O)N4CCCC4)n(Cc4ccc(O)c(OC)c4)c3C[C@H]2CN1C(=O)c1ccccc1,x,16.5%,x,x
COc1ccc(-n2c(SC)nc3sc4c(c3c2=O)CCN(C)C4)cc1,x,x,u,11.6µM*
CCOc1cc(/C=N/NC(=O)c2nn(C)cc2Br)ccc1OCc1ccccc1Cl,u,0.0%,20.6µM*,16.4µM*
CCN(CC)S(=O)(=O)c1ccc2c(c1)N(CC(=O)N1CCN(c3ccc(Cl)cc3)CC1)C(=O)CO2,-1.5%,2.8%,16.4µM*,16.4µM*
COc1ccc(/C=C(\NC(=O)c2ccc([N+](=O)[O-])cc2)C(=O)NCCCN2CCOCC2)cc1,x,0.0%,-4.5%,-14.8%
COc1cc(/C=C2/C=Cc3ccccc32)ccc1N(C)C,2.8%,x,u,u
O=C(Cc1ccc(F)cc1)NCCc1csc(-c2cccc(F)c2)n1,-13.5%,-0.6%,u,u
CCNc1ccccc(C(=O)/C=C/c2ccc3c(c2)OCO3)c1=O,-9.2%,-2.8%,8.2µM*,16.4µM*
CCOC(=O)/C(=N/Nc1ccccc1)Sc1nnc(CCc2ccccc2)n1-c1ccccc1,x,-3.0%,-0.7%,4.4%
CC1OC(OC2C(CO)OC(OCC3OC(OC(=O)[C@@]45CCC(C)(C)C[C@@H]4C4=CC[C@@H]6[C@@]7(C)CCC(OC8OCC(O)C(O)C8OC8OC(C)C(O)C(O)C8O)[C@@](C)(CO)C7CC[C@@]6(C)[C@]4(C)CC5)C(O)C(O)C3O)C(O)C2O)C(O)C(O)C1O (stereo partly specified),1.2%,x,-7.2%,u
O=C(Nc1ccccc1)c1cc(C2COCCN2C(=O)CCCc2ccccc2)on1 (stereo unspecified),0.7%,x,u,u
OC[C@H]1O[C@@H](n2cnc3c(Nc4ccccc4)ncnc32)[C@H](O)[C@@H]1O,0.6%,0.0%,5.8%,0.0%
COC(=O)Cc1ccc(NC(=S)NCCO)cc1,0.2%,x,2.8%,-2.5%
C/C(=N/NC(=O)c1ccc2c(c1)OCO2)c1cccc([N+](=O)[O-])c1,0.6%,-3.0%,-9.1%,2.2%
COc1cc([C@H]2OC[C@H]3[C@@H]2CO[C@@H]3c2ccc(O[C@H]3O[C@H](CO)[C@@H](O)[C@H](O)[C@H]3O)c(OC)c2)ccc1O[C@@H]1O[C@H](CO)[C@@H](O)[C@H](O)[C@H]1O,-4.1%,-3.1%,0.9%,3.7%
CC(CCc1ccccc1)NC(=O)Cn1c(=O)nc(-c2ccccc2)c2ccccc21 (stereo unspecified),-9.4%,-1.2%,-22.4%,-17.2%
CCC(C)NCCOCCOc1ccc(Cl)c(C)c1C (stereo unspecified),-2.6%,-5.8%,14.6µM*,13µM*
O=C(c1ccc(F)cc1F)N1CCCN(c2nc(-c3ccccc3)ns2)CC1,-0.8%,6.5%,u,u
Cc1ccc(C(=O)n2c3ccccc3c3ccccc32)cc1,4.3%,2.0%,5.8µM*,6.51µM*
SMILES,ClpP mod,TDP1 inh,DT40 TDP1 CPT,TDP1 cell noCPT
COc1ccc(NS(=O)(=O)c2c(C)cc(C)cc2C)cn1,x,1.0%,-25.2%,-15.7%
O=C(NCCc1ccccc1)c1cnc2sc(N3CCCCCC3)nn2c1=O,u,4.5%,u,13µM*
CC[n+]1c(C)sc2cc(C)ccc21,-1.5%,-2.4%,3.66µM*,3.66µM*
CCN(Cc1ccccc1)C(c1ccc(C)cc1)c1nnnn1C(C)(C)C (stereo unspecified),-1.6%,1.4%,u,u
COc1ccc(-c2nc3c4ccccc4ccn3c2Cc2ccccc2C(F)(F)F)cc1OC,5.4%,x,u,16.4µM*
CN1CCC(=NNC(=O)C(=O)NC2CCCCC2)CC1,0.9%,5.1%,-5.6%,-12.7%
COc1ccc(-c2ccc(CN3C(C(C)C)C(=O)N(Cc4cn(CCC5OCCCO5)nn4)CCS3(=O)=O)cc2)cn1 (stereo unspecified),-1.5%,x,14.6µM*,20.6µM*
CCOC(=O)C1(Cc2ccccc2)CCN(Cc2ccc(COC)o2)CC1,x,2.7%,11.6µM*,u
CC(C)C1C(=O)N(Cc2cn(CCC3OCCO3)nn2)CCS(=O)(=O)N1Cc1ccc(-c2ccccc2)cc1 (stereo unspecified),-2.1%,x,u,u
COc1ccc(-c2cc(C(F)(F)F)nc(NCc3ccccc3)n2)cc1OC,4.7%,-14.7%,u,20.6µM*
CC(=O)c1c(C)[nH]c(C(=O)OCC(=O)C(C)(C)C)c1C,0.1%,7.8%,-14.4%,-5.4%
COC(=O)C1CCN(Cc2ccc3c(c2)CN(C(=O)c2cc4cc(F)ccc4[nH]2)CCO3)CC1,x,x,-10.5%[9.04 µM],14.6µM*
CCCc1nc(SCC(=O)N2CCCC2)c2ccccc2n1,-0.6%,6.0%,-7.5%,u
O=C(CCN1CCN(c2ccccc2)CC1)N/N=C/c1ccc(O)c(O)c1O,-4.2%,0.0%,u,u
N#Cc1nnn(-c2ccc(Cl)cc2)c1N,-1.1%,5.7%,2.9%,-0.3%
Cc1ccc(C2c3[nH]c4ccccc4c3C[C@H]3C(=O)N(c4ccccc4C(=O)N4CCC[C@@H]4C(=O)O)C(=O)N23)cc1 (stereo partly specified),-3.4%,x,3.5%,-0.6%
COc1ccccc1NC(=O)COC(=O)C1=NN(c2ccccc2)C(=O)CC1,-2.5%,0.0%,4.9%,10.6%
Cc1ccc(S(=O)(=O)c2c(N)n(-c3ccccc3)c3nc4ccccc4nc23)cc1,x,-9.1%,u,u
O=C(CC1Oc2ccccc2NC1=O)NCc1ccccc1 (stereo unspecified),-0.1%,-1.2%,u,-10.1%
COC(=O)c1ccccc1NC(=O)NC1CCC(C)CC1 (stereo unspecified),4.1%,3.6%,-4.3%,18.4µM*
O=C(c1cc(-c2ccc3c(c2)OCO3)on1)N1CCN(c2ccc(F)cc2)CC1,44.1%,3.8%,5.5%,-10.9%
COc1ccc(-c2nc3c4ccccc4ccn3c2Cc2ccccc2)cc1OC,4.7%,x,u,16.4µM*
O=C(Nc1nc2c(Cl)cccc2s1)c1ccc([N+](=O)[O-])o1,1.3%,x,20.6µM*,16.4µM*
CCOCCCNC(=O)c1cc2c(=O)n(C)c3ccccc3c2n1C,3.5%,0.0%,u,u
CC(C)(C)Cc1c(-c2ccccc2)nc2ccc(Cl)cn12,-9.2%,x,23.1µM*,23.1µM*
